Inconclusive results are not listed. The source made the active and inactive calls. Calls follow the shape of the dose curve; as a rule, active = well fitted curve in the direction sought with a large enough effect; inconclusive = small, poorly fitted or top-dose-only effect, or another doubt; inactive = no such curve, though single readings can be large; an effect the other way counts as inactive or inconclusive.
Legend:
[1] = Cytotoxicity qHTS for assessment of Hepg2 cells membrane integrity screened against the NCATS CANVASS Library (AID 1347387); conditions: HepG2 LDH release (CytoTox-ONE) fluorescence, 5 h; series mostly up to 91.4 µM
Summary of the method: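 Cells were seeded at 2000 per well and left overnight to attach. Compounds were pin-transferred to give 0.59 nM - 46 uM in an 11-point series and incubated 5 hr at 37C. CytoTox-ONE reagent was added and, after 10 min at room temperature, fluorescence (ex 560, em 590 nm) was read.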

[2] = qHTS for Activators of p53 Stress Response Pathway screened against the NCATS CANVASS Library (AID 1347388); conditions: p53RE-bla HCT-116, beta-lactamase reporter, 16 h; series mostly up to 91.4 µM
Summary of the method: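 p53RE-bla HCT-116 cells (4000/well) were pre-incubated for 5 h, then treated with compound (11 points) for 16 h at 37C. After 2 h with CCF4, the 460/530 nm ratio gave reporter activation; CellTiter-Glo measured viability.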

[3] = qHTS assay for small molecule disruptors of mitochondrial membrane potential screened against the NCATS CANVASS Library (AID 1347389); conditions: HepG2 mitochondrial membrane potential, m-MPI red/green ratio, 1.5 h; series mostly up to 91.4 µM
Summary of the method: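 Mitochondrial depolarization in HepG2 cells is scored as a falling aggregate-to-monomer fluorescence ratio after 1 hr compound exposure and 30 min staining with Mito-MPS dye at 37C, each compound tested as an 11-point titration.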

[4] = Secretion counterscreen for inhibitors of the SERCaMP assay screened against the NCATS CANVASS Library (AID 1347390); conditions: SH-SY5Y constitutive GLuc secretion, luminescence, 20 h; series mostly up to 76.6 µM
Summary of the method: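 SH-SY5Y cells expressing constitutively secreted GLuc, 1000 cells/well, attached 4 h at 37C, then exposed to compounds (0.001 - 77 uM, 11-pnt series) for 20 h. Coelenterazine added; luminescence read to flag secretory-pathway interferers.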

[5] = qHTS for activators of Nrf2/ARE signaling pathway screened against the NCATS CANVASS Library (AID 1347391); conditions: ARE-bla HepG2, beta-lactamase reporter, 16 h; series mostly up to 91.4 µM
Summary of the method: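 Beta-lactamase reporter signal, read as 460 and 530 nm emission under 405 nm excitation after 2 h CCF4 loading, reflected ARE activation in HepG2 cells treated 16 h with an 11-point series.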

[6] = qHTS for activators of dead-cell proteases activity screened against the NCATS CANVASS Library (AID 1347392); conditions: HepG2 cytotoxicity, dead-cell protease luminescence, 5 h; series mostly up to 91.4 µM
Summary of the method: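 HepG2, 2000 cells/well, 18 h attach; cpd 11-pt, 5 h 37C 5% CO2; CytoTox-Glo (AAF-aminoluciferin) 15 min RT; luminescence read.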

[7] = qHTS for inhibitors of ER calcium dysfunction: SERCaMP assay screened against the NCATS CANVASS Library (AID 1347393); conditions: SH-SY5Y GLuc-SERCaMP secretion, thapsigargin, luminescence
Summary of the method: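 SH-SY5Y GLuc-SERCaMP, 1000 cells/well, 4 h attach; cpd 16 h, 37C/5% CO2; thapsigargin (added as 6x 600 nM) 4 h; coelenterazine; luminescence. Reduced reporter release = ER Ca stabilization.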

[8] = Vero-766 cells viability qHTS against the NCATS CANVASS Library: Counterscreen for Zika virus inhibition assay (AID 1347394); conditions: Vero 766 viability, CellTiter-Glo luminescence, 72 h; series mostly up to 91.4 µM
Summary of the method: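 Uninfected Vero 766 (African green monkey) cells, 1000/well, attached overnight, then exposed 72 h at 37C to compounds (11-point qHTS). Viability read by CellTiter-Glo luminescence; media-only wells served as 100% inhibition.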

[9] = qHTS for inhibitors of Wild type Zika virus screened against the NCATS CANVASS Library (AID 1347396); conditions: Vero cells, Zika virus CPE, CellTiter-Glo, 72 h; series mostly up to 91 µM
Summary of the method: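 Using ATP-based luminescence (CellTiter Glo), this screen scores rescue of Vero 766 cells from wild-type Zika killing at 72 h post-infection. Compounds are tested in a concentration series.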

[10] = Viability qHTS for inhibitors of the SERCaMP assay screened against the NCATS CANVASS Library (AID 1347400); conditions: SH-SY5Y SERCaMP cells viability, CellTiter-Glo, 48 h; series mostly up to 183 µM
Summary of the method: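 Seed SH-SY5Y-GLuc SERCaMP MJH297 cells at 1000 per well, incubate 4 h, add compounds across an 11-point range, incubate 48 h at 37C, then add CellTiter-Glo and read luminescence.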

Measured: Potency

O=C1C[C@@H]2OCC=C3CN4CC[C@]56c7ccccc7N1[C@H]5[C@H]2[C@H]3C[C@H]46
active: [7] 59.6 µM
inactive: all other assays above

COc1ccc2[nH]cc(CCN)c2c1
not listed: [7] | [10]
inactive: all other assays above

Reference: PubChem BioAssay (NCATS)
